Assay results from PubChem BioAssay (NCATS).
“And” between values parts separate entries of the source, which are not always exact repeats. Equal entries are not always repeated. Inconclusive results are not listed. A call without a number means that no potency is given here. A number with no mark means an inactive call. The source made the active and inactive calls. Calls come from the whole dose curve; as a rule, active = well fitted cell-killing curve with a large enough effect; inconclusive = small, poorly fitted or top-dose-only effect, or effect the other way; inactive = no such curve, though single readings can be large or run the other way.

Assay: Viability qHTS for spleen associated tyrosine kinase inhibitor (SYKi) drug resistant MV4-11 cells (AID 1963824); note: nearly all actives have a fitted effect of over 35% in size
Conditions: SYKi-resistant MV4-11 viability, CellTiter-Glo, 72 h; series mostly up to 45 µM
In short: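 CellTiter-Glo luminescence, read 10 min after reagent addition, reports viability after a 72 hr compound exposure. Cells are an MV4-11 line made resistant to SYK inhibition, seeded at 500 per well onto compound-containing plates.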
Potency is the fitted concentration of half-maximal effect.

SMILES	Potency	viability, % of control
Oc1ccc(Cl)cc1Cc1ccccc1	24.6 µM (active)	–
COc1cc(C)[nH]c(=O)c1CNC(=O)c1c(C)n([C@H](C)C2CCOCC2)c2ccccc12	inactive	–
CN[C@@H](C)[C@H](O)c1ccccc1	inactive	–
CC(C)=CC1C(C(=O)OCN2C(=O)C3=C(CCCC3)C2=O)C1(C)C (stereo not drawn)	inactive	–
CC1NCCOC1c1ccccc1 (stereo not drawn)	inactive	–
CCN(CC)CCOC(=O)C(C)(c1ccccc1)c1ccccc1	inactive	–
NCc1cccnc1	inactive	–
O=C(O)COc1ccccc1	inactive	–
Cc1cccc(C)c1NC1=NCCCS1	inactive	–
NCC(O)c1ccc(O)cc1 (stereo not drawn)	inactive	–
C[C@@H]1O[C@@H](O[C@@H]2C=C3CC[C@@H]4[C@H](CC[C@]5(C)[C@@H](c6ccc(=O)oc6)CC[C@]45O)[C@@]3(C)CC2)[C@H](O)[C@H](O)[C@H]1O	0.0075 µM (active)	–
CC1OC(C)OC(C)O1 (stereo not drawn)	inactive	–
CCCC[N+]1(C)[C@@H]2CC(OC(=O)[C@H](CO)c3ccccc3)C[C@H]1[C@@H]1O[C@@H]12 (stereo partly drawn)	inactive	–
Cc1ncc(CNC(=O)N(CCCl)N=O)c(N)n1	inactive	–
COC(=O)C1=CCCN(C)C1	inactive	–
COCC(=O)N(c1c(C)cccc1C)C(C)C(=O)OC (stereo not drawn)	inactive	–
C[C@@H]1CC[C@@]2(OC1)O[C@H]1C[C@H]3[C@@H]4CC=C5C[C@@H](O[C@@H]6O[C@H](CO)[C@@H](O[C@@H]7O[C@@H](C)[C@H](O)[C@@H](O)[C@H]7O)[C@H](O)[C@H]6O[C@@H]6O[C@@H](C)[C@H](O)[C@@H](O)[C@H]6O)CC[C@]5(C)[C@H]4CC[C@]3(C)[C@H]1[C@@H]2C	1.66 µM (active)	–
O=c1cccc2n1CC1CNC[C@H]2C1	inactive	–
CC1(C)CC(O)CC(C)(C)N1O	inactive	–

SMILES	Potency	viability, % of control
CC(C)(N)Cc1ccc(Cl)cc1	inactive	–
Oc1cc(Cl)ccc1Oc1ccc(Cl)cc1Cl	7.85 µM (active) and 16.8 µM (active)	–
COc1cc(C[C@@H](C)N)c(OC)cc1C	inactive	–
C=CCC1(C(C)CC)C(=O)NC(=O)NC1=O (stereo not drawn)	inactive	–
Cc1ccc(N=CN(C)C=Nc2ccc(C)cc2C)c(C)c1	inactive	–
CCCN1CCO[C@@H]2c3cc(O)ccc3OC[C@H]21	inactive	–
NCC(CC(=O)O)c1ccc(Cl)cc1 (stereo not drawn)	–	103% [at 0.588 µM]
O=C(CCCCl)c1ccc(F)cc1	inactive	–
CCOP(=S)(OCC)Oc1cc(C)nc(C(C)C)n1	inactive	–
COc1cc(CC(C)N)cc(OC)c1OC (stereo not drawn)	inactive	–
COc1ccc(OC)c(CC(C)N)c1 (stereo not drawn)	inactive	–
COC(=O)C(Cl)C(=O)OC	inactive	–
COc1cc(N)c(Cl)cc1C(=O)NC1CN2CCC1CC2 (stereo not drawn)	inactive	–
C=CCN1CC[C@]23CCCC[C@H]2[C@H]1Cc1ccc(O)cc13	inactive	–
CCC(=O)OC1(c2ccccc2)CCN(C)CC1	inactive	–
Nc1ccc(Cl)cc1	inactive	–
CN1[C@H]2CC(O)C[C@H]1[C@H]1O[C@H]12 (stereo partly drawn)	inactive	–
CN1CCC(O)(c2ccc(F)cc2)C(C(=O)c2ccc(F)cc2)C1 (stereo not drawn)	inactive	–
O=C(N/N=C/c1ccc([N+](=O)[O-])o1)c1cc([N+](=O)[O-])cc([N+](=O)[O-])c1O	inactive	–
